Test results as given in PubChem BioAssay (NCATS).
Inconclusive results are not listed. A call without a number means that no potency is given here. The source made the active and inactive calls. Unless noted, calls follow the shape of the dose curve; as a rule, active = well fitted curve in the direction sought with a large enough effect; inconclusive = small, poorly fitted or top-dose-only effect, or another doubt; inactive = no such curve, though single readings can be large; an effect the other way counts as inactive or inconclusive.

What was measured:
[1] = target: Flap endonuclease 1 (Homo sapiens) (UniProt P39748); test: qHTS Validation Assay for the Inhibitors of Human Flap endonuclease 1 (FEN1) (AID 488816)
Summary of the method: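 Steps: add FEN1 (10 nM reagent) or buffer only; pin compounds; hold 15 min at room temperature; start with substrate, 50 nM final; read at 0 and 15 min; correct, normalize and fit a four-parameter Hill curve.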

[2] = target: M-phase phosphoprotein 8 (Homo sapiens) (UniProt Q99549); test: qHTS Validation Assay for Inhibitors for MPP8 Chromodomain Interactions with Methylated Histone Tails (AID 488949);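 also: 50 nM MPP8 with 50 nM peptide preformed then compounds added for 30 min; AlphaScreen signal from MPP8 chromodomain bound to biotinylated H3K9me3 peptide; top concentration of the series differs between compounds; nearly all actives have a fitted effect of over 55% in size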
Summary of the method: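 Chemiluminescent proximity assay: histidine-tag capture via nickel acceptor beads, biotin peptide via streptavidin donor beads. Protein and peptide each at 50 nM, pH 7.4, with 30 min incubations at room temperature for complex formation, compound exposure and bead binding.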

[3] = target: Chromobox protein homolog 1 (Homo sapiens) (UniProt P83916); test: qHTS Validation Assay for Inhibitors of HP1-beta Chromodomain Interactions with Methylated Histone Tails (AID 488953); also: nearly all actives have a fitted effect of over 50% in size; also: potency is read from the fitted curve at half-maximal effect
Summary of the method: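 Compounds pinned into a preassembled complex of HP1-beta and trimethyl-K9 histone H3(1-18) biotin peptide (50 nM each; PBS pH 7.4, 0.01% Tween-20). After 30 min, bead-based AlphaScreen detection followed.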

[4] = target: Methanococcus maripaludis chaperonin (MmCpn) (UniProt Q6LX38); test: High-Throughput Screening for Modulators of Cytosolic Chaperonin Activity: MmCpn Primary Screen (AID 488978)
Sequence of Methanococcus maripaludis chaperonin (MmCpn) (Q6LX38 1-543): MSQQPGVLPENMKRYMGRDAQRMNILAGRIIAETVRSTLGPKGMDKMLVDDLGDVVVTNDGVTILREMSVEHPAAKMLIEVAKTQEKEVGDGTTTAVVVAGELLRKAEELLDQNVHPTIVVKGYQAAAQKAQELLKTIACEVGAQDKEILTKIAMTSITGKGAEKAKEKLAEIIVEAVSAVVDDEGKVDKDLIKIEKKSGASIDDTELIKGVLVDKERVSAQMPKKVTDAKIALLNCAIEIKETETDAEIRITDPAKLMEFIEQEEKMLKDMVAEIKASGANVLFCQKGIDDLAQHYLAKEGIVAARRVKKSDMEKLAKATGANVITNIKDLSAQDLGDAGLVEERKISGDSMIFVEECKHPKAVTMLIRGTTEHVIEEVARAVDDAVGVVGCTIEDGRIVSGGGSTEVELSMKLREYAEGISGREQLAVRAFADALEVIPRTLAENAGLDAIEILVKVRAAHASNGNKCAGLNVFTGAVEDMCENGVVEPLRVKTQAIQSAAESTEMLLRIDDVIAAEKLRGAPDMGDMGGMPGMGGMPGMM
Summary of the method: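 HTRF readout (320 nm excitation, 590/665 nm emission) of ADP generated by 50 nM MmCpn hydrolysing 30 uM ATP during 10 min at 37C; compound preincubated 5 min RT.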

[5] = target: Transient receptor potential cation channel subfamily V member 1 (Homo sapiens) (UniProt Q8NER1); test: HTS Assay for Compounds that Act as Enhancers of the Vanilloid Receptor 1 (AID 488979)
Sequence of Transient receptor potential cation channel subfamily V member 1 (Homo sapiens) (Q8NER1 whole entry, looked up): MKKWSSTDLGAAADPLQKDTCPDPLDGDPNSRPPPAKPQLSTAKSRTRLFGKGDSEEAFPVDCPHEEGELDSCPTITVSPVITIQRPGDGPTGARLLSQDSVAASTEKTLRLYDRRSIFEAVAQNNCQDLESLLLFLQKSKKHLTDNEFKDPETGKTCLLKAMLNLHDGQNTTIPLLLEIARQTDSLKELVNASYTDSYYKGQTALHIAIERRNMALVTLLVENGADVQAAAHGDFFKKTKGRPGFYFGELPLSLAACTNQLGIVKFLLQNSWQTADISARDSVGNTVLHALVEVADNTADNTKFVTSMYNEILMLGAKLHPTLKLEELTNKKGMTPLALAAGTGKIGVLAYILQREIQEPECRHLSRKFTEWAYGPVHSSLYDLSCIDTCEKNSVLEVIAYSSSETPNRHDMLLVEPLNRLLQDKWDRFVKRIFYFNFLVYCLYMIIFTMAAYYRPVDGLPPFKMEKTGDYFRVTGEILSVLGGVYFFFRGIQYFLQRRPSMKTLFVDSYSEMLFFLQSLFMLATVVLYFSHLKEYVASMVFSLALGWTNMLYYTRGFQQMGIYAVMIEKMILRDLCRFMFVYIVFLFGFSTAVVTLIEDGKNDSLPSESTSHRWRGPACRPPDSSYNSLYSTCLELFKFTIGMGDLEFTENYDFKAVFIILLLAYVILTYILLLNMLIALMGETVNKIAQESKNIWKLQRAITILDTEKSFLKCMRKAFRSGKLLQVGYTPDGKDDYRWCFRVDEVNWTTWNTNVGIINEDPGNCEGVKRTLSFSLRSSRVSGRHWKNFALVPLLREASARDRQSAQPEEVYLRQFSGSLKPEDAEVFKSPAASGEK
Summary of the method: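 TRPV1-expressing cells loaded with Fluo-8 calcium dye; compounds added and calcium influx read kinetically for 3 min (agonist phase), then capsaicin at EC20 added and read 2 min more for enhancement. Fluorescence ex 480/em 520 nm.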

[6] = target: D(1A) dopamine receptor (Homo sapiens) (UniProt P21728); test: HTS Assay for Allosteric Agonists of the Human D1 Dopamine Receptor: Primary Screen for Agonists (AID 488981)
Sequence of D(1A) dopamine receptor (Homo sapiens) (P21728 whole entry, looked up): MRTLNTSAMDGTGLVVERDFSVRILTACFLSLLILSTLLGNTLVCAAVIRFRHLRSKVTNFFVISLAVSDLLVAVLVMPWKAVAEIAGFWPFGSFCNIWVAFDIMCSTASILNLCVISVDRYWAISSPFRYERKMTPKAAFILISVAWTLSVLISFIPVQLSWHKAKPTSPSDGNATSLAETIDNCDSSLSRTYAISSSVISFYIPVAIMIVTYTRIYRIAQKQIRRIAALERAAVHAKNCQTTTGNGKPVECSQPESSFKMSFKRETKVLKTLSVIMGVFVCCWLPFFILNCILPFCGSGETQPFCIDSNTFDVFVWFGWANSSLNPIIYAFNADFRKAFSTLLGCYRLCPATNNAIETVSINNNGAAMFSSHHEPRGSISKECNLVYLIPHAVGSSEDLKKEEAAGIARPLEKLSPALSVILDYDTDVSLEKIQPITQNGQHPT
Summary of the method: (§1)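 Tetracycline-induced HEK293 T-REx cells force-coupled to calcium signalling were incubated overnight at 30 C and dye-loaded at room temperature. Calcium flux over 180 s after compound addition flagged agonists; a further 180 s read after EC20 dopamine flagged potentiators.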

[7] = target: D(1A) dopamine receptor (Homo sapiens) (UniProt P21728); test: HTS Assay for Allosteric Agonists of the Human D1 Dopamine Receptor: Primary Screen for Potentiators (AID 488982)
Summary of the method: as §1

[8] = target: D(1A) dopamine receptor (Homo sapiens) (UniProt P21728); test: HTS Assay for Allosteric Agonists of the Human D1 Dopamine Receptor: Primary Screen for Antagonists (AID 488983);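 also: calcium flux response to an EC80 dopamine challenge measured with no-wash dye; nearly all actives have a fitted effect of over 65% in size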
Summary of the method: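 In this primary screen, compounds are applied to calcium-dye-loaded HEK293 T-REx cells with force-coupled D1 expression induced overnight at 30 C. An EC80 of dopamine follows the 180 s compound phase, and calcium is monitored for a further 180 s.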

[9] = Validation screen for small molecules that induce genotoxicity in human embryonic kidney (HEK293T) cells expressing luciferase-tagged ELG1 (AID 493106)
Summary of the method: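 In this validation screen, increased ELG1-luciferase signal flags compounds causing genetic stress. HEK293T reporter cells are treated 16 hr (37 °C, 5% CO2), developed with ONE-Glo for 30 min at room temperature, and imaged on a CCD-based reader.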

[10] = target: Thyrotropin-releasing hormone receptor (Homo sapiens) (UniProt P34981); test: qHTS for Small Molecule Agonists and Allosteric Enhancers of Human TRH Receptor: Validation Screen for Agonists (AID 493127;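 active = calcium activation more than 3 SD above the typical response in the agonist read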;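 also: intracellular calcium rise by fluo-8 fluorescence before TRH EC20 addition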); details: TRH receptor agonist cell assay; at 2 µM; stronger effect = higher value
Sequence of Thyrotropin-releasing hormone receptor (Homo sapiens) (P34981 whole entry, looked up): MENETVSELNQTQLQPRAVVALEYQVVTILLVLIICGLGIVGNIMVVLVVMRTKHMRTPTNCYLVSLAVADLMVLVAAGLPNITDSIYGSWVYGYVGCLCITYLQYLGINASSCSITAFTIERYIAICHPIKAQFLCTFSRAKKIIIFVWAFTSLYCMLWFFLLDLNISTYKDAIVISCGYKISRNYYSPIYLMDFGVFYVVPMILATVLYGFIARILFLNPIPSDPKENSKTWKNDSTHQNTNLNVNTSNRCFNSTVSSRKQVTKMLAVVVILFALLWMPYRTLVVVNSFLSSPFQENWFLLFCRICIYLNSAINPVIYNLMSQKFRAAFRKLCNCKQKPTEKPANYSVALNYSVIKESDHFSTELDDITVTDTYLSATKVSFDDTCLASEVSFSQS
Summary of the method: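 Kinetic fluorescence assay of agonist-induced calcium release: overnight-plated TRHR cells, room-temperature fluo-8 loading, baseline then compound addition with per-second reads.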

[11] = Nrf2 qHTS screen for inhibitors: Validation (AID 493153; active = well fitted inhibition curve with a large enough effect in the main read-out, with a control signal flat, not every such curve was filed as active); details: Potency: luciferase luminescence; viability change: measured here: cytotoxicity max response
Summary of the method: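 In this counterscreened reporter format, each well gives two signals: CellTiter-Fluor fluorescence for cytotoxicity and ARE-luciferase luminescence for Nrf2 function. A549 ARE_Fluc cells in 5% FBS OPTI-MEM were exposed to compound titrations for 18-24 h.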

[12] = qHTS for Inhibitors of Cell Surface uPA Generation: Validation Assay (AID 493164);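 also: RAW 264.7 macrophage cells exposed to compound for 18 h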
Summary of the method: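 Compounds are titrated over seven points (2.45 nM–38.3 uM final) onto pre-plated RAW 264.7 cells and incubated for 18 h. Retained intracellular ATP, measured with ATP-Lite, indicates blocked lethal factor entry.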

[13] = target: Galactokinase (Homo sapiens) (UniProt P51570); test: qHTS Validation Assay for Inhibitors of Human Galactokinase (GALK) (AID 493189)
Summary of the method: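 Enzyme activity is inferred from ATP consumption: human GALK phosphorylates galactose (100 uM) using 35 uM ATP for 1 h at room temperature, and luciferase-based Kinase-Glo Plus reports unconsumed ATP.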

[14] = Validation screen for small molecules that induce DNA re-replication in SW480 colon adenocarcinoma cells (AID 504364)
Summary of the method: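 Hoechst-stained SW480 nuclei, imaged at 405 nm excitation after 48 hr compound exposure, were counted for elevated DNA content as the re-replication signal.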

[15] = target: Peptidyl-prolyl cis-trans isomerase NIMA-interacting 1 (Homo sapiens) (UniProt Q13526); test: qHTS Validation Assay to Find Inhibitors of Pin1 (AID 504536; active = well fitted inhibition curve with a large enough effect in the polarisation, with a control signal flat, not every such curve was filed as active; the % refers to the polarisation)
Sequence of Peptidyl-prolyl cis-trans isomerase NIMA-interacting 1 (Homo sapiens) (Q13526 whole entry, looked up): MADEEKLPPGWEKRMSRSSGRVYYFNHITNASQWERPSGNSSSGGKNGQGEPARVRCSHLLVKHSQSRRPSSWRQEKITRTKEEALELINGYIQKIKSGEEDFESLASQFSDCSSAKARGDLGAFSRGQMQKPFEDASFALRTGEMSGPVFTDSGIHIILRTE
Summary of the method: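 Fluorescence polarization competition: compounds (titration) displace HiFluor-488-labeled Pin1-1b peptide from Pin1 (0.3 uM final) in pH 7.5 HEPES buffer with DTT, 10 min at room temperature; %Activity normalized to no-enzyme wells, curves fitted.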

[16] = target: Phosphoglycerate kinase, glycosomal (Trypanosoma brucei brucei) (UniProt P07378); test: qHTS Validation Assay to Find Inhibitors of Phosphoglycerate Kinase (AID 504547)
Summary of the method: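 In TEA buffer (100mM, pH 7.6) containing 5mM MgCl2 and 0.01% Tween-20, the GAPDH-coupled PGK reaction proceeded for 60 minutes at room temperature before a single luminescence reading using Kinase-Glo Plus.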

[17] = target: Thyrotropin receptor (Homo sapiens) (UniProt P16473); test: qHTS Assay for Antagonists of the Thyroid Stimulating Hormone Receptor (AID 488980); also: series mostly up to about 58 µM
Sequence of Thyrotropin receptor (Homo sapiens) (P16473 whole entry, looked up): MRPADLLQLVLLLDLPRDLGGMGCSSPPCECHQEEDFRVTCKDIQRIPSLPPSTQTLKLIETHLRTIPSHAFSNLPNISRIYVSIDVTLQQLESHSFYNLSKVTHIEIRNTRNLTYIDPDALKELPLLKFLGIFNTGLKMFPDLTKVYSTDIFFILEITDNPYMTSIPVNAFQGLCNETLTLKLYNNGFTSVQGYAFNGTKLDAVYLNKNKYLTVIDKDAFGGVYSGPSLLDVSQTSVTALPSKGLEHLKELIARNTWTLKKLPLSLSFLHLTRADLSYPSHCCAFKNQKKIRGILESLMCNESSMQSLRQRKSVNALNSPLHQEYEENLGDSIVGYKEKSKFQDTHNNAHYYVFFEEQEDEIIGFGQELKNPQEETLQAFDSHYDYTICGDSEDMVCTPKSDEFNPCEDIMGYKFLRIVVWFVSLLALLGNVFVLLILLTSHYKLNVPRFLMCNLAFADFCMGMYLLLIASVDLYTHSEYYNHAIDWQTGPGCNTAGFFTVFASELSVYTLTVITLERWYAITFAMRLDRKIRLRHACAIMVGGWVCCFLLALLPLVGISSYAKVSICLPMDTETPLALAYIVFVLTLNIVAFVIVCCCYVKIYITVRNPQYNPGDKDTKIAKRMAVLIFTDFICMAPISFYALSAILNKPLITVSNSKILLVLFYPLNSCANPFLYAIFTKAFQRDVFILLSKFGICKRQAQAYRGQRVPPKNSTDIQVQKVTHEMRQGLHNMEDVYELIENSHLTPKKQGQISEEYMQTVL
Summary of the method: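 Inhibition of TSH-stimulated cAMP accumulation was quantified by homogeneous time-resolved FRET in TSHR-transfected HEK293 cells. Agonist: TSH, 4 nM final (EC80).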

[18] = target: ATPase family AAA domain-containing protein 5 (Homo sapiens) (UniProt Q96QE3); test: Validation screen for small molecules that inhibit ELG1-dependent DNA repair in human embryonic kidney (HEK293T) cells expressing luciferase-tagged ELG1 (AID 493107);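 also: cells co-treated with the DNA-damaging agent 5-fluorouridine alongside compound; series mostly up to about 46 µM; inhibitors lower the ELG1-luciferase luminescence signal; nearly all actives have a fitted effect of over 70% in size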
Sequence of ATPase family AAA domain-containing protein 5 (Homo sapiens) (Q96QE3 whole entry, looked up, the tested form may be a part): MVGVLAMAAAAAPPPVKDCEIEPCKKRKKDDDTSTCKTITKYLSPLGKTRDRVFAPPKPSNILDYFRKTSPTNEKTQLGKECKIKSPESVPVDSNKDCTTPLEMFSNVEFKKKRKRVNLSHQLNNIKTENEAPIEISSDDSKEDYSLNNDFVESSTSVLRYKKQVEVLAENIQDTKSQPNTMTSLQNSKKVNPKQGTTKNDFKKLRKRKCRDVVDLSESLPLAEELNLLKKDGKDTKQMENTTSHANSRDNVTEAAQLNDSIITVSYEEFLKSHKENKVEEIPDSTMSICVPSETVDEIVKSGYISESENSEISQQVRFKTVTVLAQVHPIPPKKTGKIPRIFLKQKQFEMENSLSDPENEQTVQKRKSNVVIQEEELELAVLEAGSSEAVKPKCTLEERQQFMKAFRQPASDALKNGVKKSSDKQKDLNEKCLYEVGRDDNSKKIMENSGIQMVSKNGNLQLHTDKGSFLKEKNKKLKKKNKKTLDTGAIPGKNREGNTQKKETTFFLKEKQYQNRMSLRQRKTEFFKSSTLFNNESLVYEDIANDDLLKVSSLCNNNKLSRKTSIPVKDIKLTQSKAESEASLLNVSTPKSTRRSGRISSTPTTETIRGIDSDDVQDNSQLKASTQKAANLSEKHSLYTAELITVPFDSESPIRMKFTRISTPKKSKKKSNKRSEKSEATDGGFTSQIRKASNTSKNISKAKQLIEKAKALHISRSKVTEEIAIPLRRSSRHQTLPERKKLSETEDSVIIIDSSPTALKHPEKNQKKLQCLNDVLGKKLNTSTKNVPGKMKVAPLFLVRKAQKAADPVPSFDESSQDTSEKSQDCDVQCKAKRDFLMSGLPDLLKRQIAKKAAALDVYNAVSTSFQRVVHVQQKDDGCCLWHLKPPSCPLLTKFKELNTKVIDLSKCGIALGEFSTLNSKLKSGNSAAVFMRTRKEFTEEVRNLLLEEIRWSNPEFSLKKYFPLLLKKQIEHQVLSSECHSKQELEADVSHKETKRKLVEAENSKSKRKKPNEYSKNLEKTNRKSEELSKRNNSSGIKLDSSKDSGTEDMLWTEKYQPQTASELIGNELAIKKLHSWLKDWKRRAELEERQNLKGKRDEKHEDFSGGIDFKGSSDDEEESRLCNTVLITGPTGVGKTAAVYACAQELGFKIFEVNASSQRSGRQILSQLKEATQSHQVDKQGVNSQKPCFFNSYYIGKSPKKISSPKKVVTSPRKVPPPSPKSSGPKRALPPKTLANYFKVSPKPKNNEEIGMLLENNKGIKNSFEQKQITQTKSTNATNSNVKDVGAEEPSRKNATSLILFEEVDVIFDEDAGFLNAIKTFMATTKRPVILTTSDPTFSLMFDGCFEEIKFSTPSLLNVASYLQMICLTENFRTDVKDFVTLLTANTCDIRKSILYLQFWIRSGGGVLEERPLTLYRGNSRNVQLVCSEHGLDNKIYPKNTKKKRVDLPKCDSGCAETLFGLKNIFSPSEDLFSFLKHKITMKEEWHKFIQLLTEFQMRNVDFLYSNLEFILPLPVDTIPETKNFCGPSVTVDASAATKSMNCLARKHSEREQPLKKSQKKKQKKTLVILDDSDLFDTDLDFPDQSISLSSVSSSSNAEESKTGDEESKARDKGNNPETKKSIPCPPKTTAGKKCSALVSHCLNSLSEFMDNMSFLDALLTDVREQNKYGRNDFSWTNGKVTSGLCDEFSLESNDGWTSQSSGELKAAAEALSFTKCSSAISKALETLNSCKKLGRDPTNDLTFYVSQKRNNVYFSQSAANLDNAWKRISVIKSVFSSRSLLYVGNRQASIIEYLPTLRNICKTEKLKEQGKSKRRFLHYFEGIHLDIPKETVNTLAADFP
Summary of the method: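 Compounds reducing 5-fluorouridine-driven ELG1-luciferase signal in HEK293T cells were scored; exposure lasted 16 hr at 37 °C with luminescence detected via ONE-Glo.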

[19] = target: ATP-dependent 6-phosphofructokinase (Trypanosoma brucei brucei) (UniProt O15648); test: qHTS Assay to Find Inhibitors of T. brucei phosphofructokinase: hit validation (AID 492961);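 also: luminescence reports ADP formed as PFK phosphorylates fructose-6-phosphate with ATP; series mostly up to about 51 µM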
Summary of the method: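 Percent activity derived from corrected luminescence, normalized between 0x and 1x enzyme controls, then fitted to concentration-response curves. Conditions: 1.25 nM PFK, 0.1 mM ATP, 0.5 mM F6P, 45 min RT.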

SMILES | Potency [1] | Potency [2] | Potency [3] | outcome [4] | outcome [5] | Potency [6] | Potency [7] | Potency [8] | Potency [9] | activation [10] | Potency [11] | viability change [11] [%] | outcome [12] | outcome [13] | Potency [14] | Potency [15] | Potency [16] | outcome [17] | Potency [18] | Potency [19]
NC(CCCCCP(=O)(O)O)C(=O)O (stereo unspecified) | inactive | inactive | inactive | inactive | inactive | inactive | inactive | inactive | inactive | 0.312% (inactive) | inactive | 13.6 | inactive | inactive | inactive | inactive | inactive |  |  | 
C=CCN1CC[C@]23c4c5ccc(O)c4O[C@@H]2/C(=N/N=C2\CC[C@@]4(O)C6Cc7ccc(O)c8c7[C@@]4(CCN6CC=C)[C@@H]2O8)CC[C@@]3(O)C1C5 | inactive | inactive |  | inactive | inactive | inactive | inactive | inactive |  | 2.38% (inactive) | inactive | -1.45 | inactive | inactive | inactive |  | inactive | inactive |  | 
C[C@H](Cc1ccc2c(c1)OC(C(=O)O)(C(=O)O)O2)NC[C@H](O)c1cccc(Cl)c1 | inactive | inactive | inactive | inactive | inactive | inactive | inactive | inactive |  | 0.625% (inactive) | inactive | 0.983 | inactive | inactive | inactive | inactive | inactive |  | inactive | 
NCCc1c[nH]c2ccc(C(N)=O)cc12 | inactive | inactive | inactive | inactive | inactive | inactive |  | inactive | inactive | 1.5% (inactive) | inactive | 4.69 | inactive | inactive | inactive | inactive | inactive |  | inactive | 
C[Se]C[C@H](N)C(=O)O | inactive | inactive | inactive | inactive | inactive | inactive |  | inactive | inactive | 0.188% (inactive) |  |  | inactive | inactive | inactive | inactive | inactive |  |  | 
N[C@@H](Cn1oc(=O)[nH]c1=O)C(=O)O | inactive | inactive | inactive | inactive | inactive | inactive | inactive | inactive | inactive | -0.562% (inactive) | inactive | -3.31 |  | inactive | inactive | inactive | inactive |  | inactive | 
C=CCN1CC[C@]23c4c5ccc(O)c4O[C@H]2/C(=N/NC(=O)c2ccccc2)CC[C@@]3(O)[C@H]1C5 | inactive | inactive | inactive | inactive | inactive | inactive | inactive | inactive | inactive | 1.44% (inactive) | inactive | 7.77 |  | inactive | inactive | inactive | inactive |  |  | 
CCN1C[C@@]2(COC)C3[C@@H](OC)C4[C@@H]1C3([C@@H]1C[C@]3(O)[C@H](OC(=O)c5ccccc5)[C@@H]1[C@]4(OC(C)=O)[C@@H](O)[C@@H]3OC)[C@H](OC)C[C@H]2O | inactive | inactive | inactive | inactive |  | inactive |  | inactive | inactive |  | inactive | 0.88 | inactive |  |  | inactive | inactive |  |  | 
COc1cc(CC(C)N)c(OC)cc1I (stereo unspecified) | inactive | inactive |  | inactive | inactive | inactive | inactive | inactive |  | 0.562% (inactive) | inactive | -12.3 | inactive | inactive | inactive | inactive | inactive | inactive |  | 
NC(=O)COc1c(F)cc(SCCNS(=O)(=O)c2ccccc2)cc1F | inactive | inactive | inactive | inactive | inactive | inactive |  | inactive | inactive | 0% (inactive) |  |  | inactive | inactive | inactive | inactive | inactive |  | inactive | 
NCCCP(=O)(O)O | inactive | inactive |  | inactive | inactive | inactive | inactive | inactive | inactive | 0.562% (inactive) | inactive | 0.331 | inactive | inactive | inactive | inactive | inactive | inactive |  | 
O=[N+]([O-])/C=C/c1ccc2c(c1)OCO2 | inactive | inactive | 14.1 µM (active) | inactive |  | inactive | inactive |  |  |  |  |  | inactive |  |  | inactive | inactive |  |  | 
N[C@@H](Cn1ccc(=O)[nH]c1=O)C(=O)O | inactive | inactive | inactive | inactive |  | inactive | inactive | inactive | inactive |  | inactive | 2.76 |  |  |  | inactive | inactive |  | inactive | 
c1ccc2cc(CC3=NCCN3)ccc2c1 | inactive | inactive | inactive | inactive | inactive | inactive |  | inactive |  |  | inactive | -5.88 | inactive | inactive | inactive | inactive | inactive |  |  | inactive
NNC(N)=O | inactive | inactive | inactive | inactive | inactive | inactive | inactive | inactive | inactive | 0.625% (inactive) | inactive | -0.697 |  | inactive | inactive | inactive | inactive |  |  | 
